Consider 39 molecules from PubChem BioAssay (NCI).

Compounds without any hit were thinned out: in the full panel of roughly 83,000, 20% have a hit.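 Method: cells in 96-well plates; compound added at one concentration; 48 h incubation; percent growth measured; values under 10 scored active.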 The source made the active and inactive calls.

The assay has as its system OVCAR-8 ovarian. As to the kind of experiment: NCI-60 one-dose screen, 48 h (100 = growth as untreated, 0 = no growth, -100 = all killed). To be noted: 10 µM unless noted.
Turning to `O=S(=O)(NCCNc1nccc(-n2cnc3ccccc32)n1)c1ccc(Br)cc1`, the growth was 95.6% (inactive). `NS(=O)(=O)c1ccc(Nc2nc(N/N=C/c3ccccn3)nc(Nc3ccccc3)n2)cc1`: the growth was 3.72% (active).

For `NC(N)=Nc1ccc(Oc2cccc(Nc3ccc(Br)c(C(F)(F)F)c3)c2)cc1`, the growth is 51.2% (inactive). Regarding `O=c1[nH]c2ccccc2cc1CSc1ccccc1Nc1nccc(-c2ccc(Cl)cc2)n1`, the growth was 96.9% (inactive). The figure for `COc1ccccc1C(=O)Nc1cccc2c1C(=O)C(=O)C=C2` is 102% (inactive).

On to `CCO/C=N/C1=C(C#N)C(c2ccc(F)cc2)c2sc3c(C)cccc3c2O1` (centres undefined), for which the growth was 23.9% (inactive).

On to `O=C(NNc1nc2cc(F)ccc2n2c(CN3CCCC3)ccc12)c1cnccn1`, for which the growth was 13.9% (inactive). Under `COc1cc(-c2nn(C(C)(C)C)cc2-c2ccnc(NCCCNS(=O)(=O)c3ccccc3)n2)ccc1Cl` stands 84.9% (inactive); under `O=C(NCc1ncc[nH]1)c1ccc(-c2nc3ccc4[nH]ncc4c3c3c2CCCC3)cc1`, 16.1% (inactive). With `O=C(NNc1nc2cc(F)ccc2n2c(CO)ccc12)c1cnccn1`, the growth is 10.9% (inactive). The figure for `O=[N+]([O-])c1cc(/C=N/Nc2nc(N/N=C/c3ccc(Cl)c([N+](=O)[O-])c3)nc(N3CCCCC3)n2)ccc1Cl` is 31% (inactive).

On to `COc1c(N2CC3CCCNC3C2)c(F)cc2c(=O)c(C(=O)N/N=C/c3ccccc3)cn(C3CC3)c12` (centres undefined), for which the growth was 99.9% (inactive). The figure for `O=C(CNc1nc(-c2cccc([N+](=O)[O-])c2)cs1)Nc1cccc(Cl)c1` is 101% (inactive); for `O=S(=O)(NCCNc1nccc(-n2cnc3ccccc32)n1)c1ccc(C(F)(F)F)cc1` it is 63.5% (inactive). Under `CC(C)(C)c1ccc(C(=O)Nc2sc3c(c2C(N)=O)CC/C(=N\O)C3)cc1` stands 15.8% (inactive).

With `CC(=O)c1nnn(-c2c(C(=O)n3nc(C)cc3C)sc(=S)n2-c2ccccc2)c1C`, the growth was 103% (inactive).

Take `CNC(=O)c1c(NC(=O)c2ccccc2C(F)(F)F)sc2c1CCC(=O)C2`: the growth is 24.6% (inactive). Turning to `O=C(NNc1nc2cc(F)c(F)cc2n2cccc12)c1cnccn1`, the growth was 16.6% (inactive). Under `COc1cc(Nc2c(C#N)cnn3cc(-c4cnn(CC(C)(C)O)c4)cc23)ccc1Cl` stands 46.9% (inactive); under `CCCCCCCn1cc2c(N[C@H](C)c3ccccc3)ncnc2n1`, 103% (inactive); under `O=C(Cn1cc(-c2ccccc2)nn1)Nc1nc(-c2ccc(Cl)cc2)cs1`, 101% (inactive). Under `CCOC(=O)C(=O)CC(=O)N1C(=S)NC(=O)C1CC(C)C` (centres undefined) stands 101% (inactive); under `O=C1Nc2ccccc2/C1=C/c1ccc(CO)n1-c1ccc(Cl)cc1`, 85.9% (inactive). Under `CCO/C=N/C1=C(C#N)C(c2ccc(OC)cc2)c2sc3c(CC)cccc3c2O1` (centres undefined) stands 42.9% (inactive). For `O=C1[C@@H]2Cc3c([nH]c4ccccc34)[C@H](c3c(Cl)cccc3Cl)N2C(=O)CN1C1CCN(CC2CCCCC2)CC1`, the growth is 88.1% (inactive). The figure for `Cc1nn(-c2ccccc2)c2ncnc(N/N=C/c3cccc(O)c3)c12` is 59.2% (inactive); for `CS(=O)(=O)Nc1cc(-c2ccc3ncc(C#N)c(NCc4cccc(F)c4)c3c2)cnc1Cl` it is 7.95% (active); for `Cc1ccc(-n2cc(/C=C/C(=O)c3ccc(O)cc3)c(-c3ccc(S(C)(=O)=O)cc3)n2)cc1` it is 87.5% (inactive). Under `CC1(C)NCCC[C@]2(C)[C@H]3C/C(=N\O)C4[C@@H]5C[C@@](C)(CO)CC[C@]5(C)CC[C@@]4(C)[C@]3(C)CC[C@@H]12` (some centres undefined) stands 98.4% (inactive); under `C#CCNC1CCC(c2csc(C#C)n2)=C1C` (centres undefined), 40.5% (inactive).

Regarding `NS(=O)(=O)c1ccc(Nc2nc(Nc3ccccc3)nc3nnc(SCC(=O)NC4CCCCC4)n23)cc1`, the growth was 99.8% (inactive).

On to `O=C(CNc1nc(-c2cccc([N+](=O)[O-])c2)cs1)Nc1cccc([N+](=O)[O-])c1`, for which the growth was -3.29% (active).

With `O=C(CSc1nc2ccccc2c(=O)n1-c1ccc(Cl)cc1)N/N=C/c1ccc(N2CCCCC2)cc1`, the growth is 65.3% (inactive).

As for `O=C(c1ccc(Cl)cc1)C1[C@H](c2ccc(Cl)cc2)[C@@H](c2ccccc2)NC12C(=O)Nc1ccccc12` (some centres undefined), the growth is 64% (inactive). Under `CC(=O)c1ccc(Nc2nc(SCC(C)C)nc(-c3ccc(F)cc3)c2C#N)cc1` stands 101% (inactive); under `Fc1ccc(-c2cc3nc(C(Cl)Cl)nc(-c4ccc(F)cc4)n3n2)cc1`, 11.8% (inactive); under `CNc1ncc2cc(-c3ccc(-c4ncccc4F)cc3Cl)c(=O)n(CC3OCC(N)CO3)c2n1` (centres undefined), 65.6% (inactive). For `C#C[C@]1(O)CC[C@H]2[C@@H]3CC=C4c5sc(-c6ccc7c(c6)OCO7)nc5CC[C@]4(C)[C@H]3CC[C@@]21C`, the growth is 30.2% (inactive). The figure for `C=CCn1c(SCC(=O)Nc2ccc(C(=O)/C=C/c3ccc(C)cc3)cc2)nnc1-c1c[nH]c2ccccc12` is 90.9% (inactive).
